Results published in PubChem BioAssay AID1159580 (chemical genetic matrix, 2015).
Hit rate of the full screen: of about 5,500 compounds, about 2,000 (36%) were called active. Another 18% or so got no clear call; they are omitted. No stated cut-off is given here; in the data, active means normalized growth mostly below about 0.91 (no sharp cut-off); inconclusive means no clear call, values can overlap the other calls; inactive means mostly above about 0.92. This is one part of the list.

Experiment: chemical genetic growth profiling, strain panel (AID 1159580);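 further: tested at 20 µM; growth read once vehicle control cultures reached saturation at 30 °C; 1 = growth at the plate median or of vehicle wells; lower values mean less growth of the strain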
Details: S. cerevisiae deletion strains, growth OD

Measured: normalized growth

CCOC(=O)NC(=S)NC12CC3CC(CC(C3)C1)C2
inactive: locus YAR019C, strain CDC15, active compounds read low 0.978 | locus YBL105C, strain PKC1, active compounds read low 0.983 | locus YBR135W, strain CKS1, active compounds read low 0.977 | locus YBR136W, strain MEC1, active compounds read low 0.962 | locus YBR160W, strain CDC28, active compounds read low 0.984 | locus YDL017W, strain CDC7, active compounds read low 0.982 | locus YDL028C, strain MPS1, active compounds read low 0.978 | locus YDL101C, strain DUN1, active compounds read low 0.979 | locus YDL108W, strain KIN28, active compounds read low 0.957 | locus YDL132W, strain cdc53, active compounds read low 0.971 | locus YDL214C, strain PRR2, active compounds read low 0.875 | locus YDR052C, strain DBF4, active compounds read low 0.993 | locus YDR054C, strain cdc34, active compounds read low 0.967 | locus YDR226W, strain ADK1, active compounds read low 0.975 | locus YDR477W, strain SNF1, active compounds read low 0.894 | locus YER123W, strain YCK3, active compounds read low 0.827 | locus YER133W, strain GLC7, active compounds read low 0.86 | locus YFL009W, strain cdc4, active compounds read low 0.972 | locus YFL029C, strain CAK1, active compounds read low 0.974 | locus YFR003C, strain YPI1, active compounds read low 0.981 | locus YFR019W, strain FAB1, active compounds read low 0.955 | locus YFR028C, strain CDC14, active compounds read low 0.97 | locus YGR040W, strain KSS1, active compounds read low 0.872 | locus YGR052W, strain FMP48, active compounds read low 0.947 | locus YGR092W, strain DBF2, active compounds read low 0.787 | locus YHR030C, strain SLT2, active compounds read low 0.897 | locus YHR079C, strain IRE1, active compounds read low 0.915 | locus YHR082C, strain KSP1, active compounds read low 0.946 | locus YHR205W, strain SCH9, active compounds read low 0.965 | locus YIL147C, strain SLN1, active compounds read low 0.981 | locus YJL095W, strain BCK1, active compounds read low 0.964 | locus YJL128C, strain PBS2, active compounds read low 0.953 | locus YJL157C, strain FAR1, active compounds read low 0.865 | locus YJR016C, strain ILV3, active compounds read low 0.985 | locus YJR066W, strain TOR1 (second series), active compounds read low 0.789 | locus YJR066W, strain TOR1, active compounds read low 0.903 | locus YKL048C, strain ELM1, active compounds read low 0.968 | locus YKL067W, strain YNK1, active compounds read low 0.896 | locus YKL101W, strain HSL1, active compounds read low 0.923 | locus YKL193C, strain SDS22, active compounds read low 0.982 | locus YKL203C, strain TOR2, active compounds read low 0.958 | locus YLR113W, strain HOG1, active compounds read low 0.926 | locus YLR133W, strain CKI1, active compounds read low 0.934 | locus YLR403W, strain SFP1, active compounds read low 0.851 | locus YML070W, strain DAK1, active compounds read low 0.878 | locus YMR001C, strain CDC5, active compounds read low 0.973 | locus YMR205C, strain PFK2 (second series), active compounds read low 0.917 | locus YMR277W, strain FCP1, active compounds read low 0.977 | locus YNL006W, strain LST8, active compounds read low 0.971 | locus YNL020C, strain ARK1, active compounds read low 0.901 | locus YNL161W, strain CBK1, active compounds read low 0.987 | locus YNL183C, strain NPR1, active compounds read low 0.939 | locus YNL207W, strain RIO2, active compounds read low 0.97 | locus YNL222W, strain SSU72, active compounds read low 0.982 | locus YNL307C, strain MCK1 (second series), active compounds read low 0.881 | locus YOL078W, strain AVO1, active compounds read low 0.972 | locus YOL136C, strain PFK27, active compounds read low 0.898 | locus YOR061W, strain CKA2, active compounds read low 0.845 | locus YOR119C, strain RIO1, active compounds read low 0.934 | locus YOR231W, strain MKK1, active compounds read low 0.926 | locus YOR329C, strain SCD5, active compounds read low 0.984 | locus YPL031C, strain PHO85, active compounds read low 0.87 | locus YPL153C, strain RAD53, active compounds read low 0.863 | locus YPL204W, strain HRR25, active compounds read low 0.876 | locus YPL209C, strain IPL1, active compounds read low 0.981 | locus YPL256C, strain CLN2, active compounds read low 1 | locus YPR025C, strain CCL1, active compounds read low 0.982 | locus YPR106W, strain ISR1, active compounds read low 0.992 | locus YPR111W, strain DBF20, active compounds read low 0.996 | strain NNK1, active compounds read low 0.988 | strain TSCII, active compounds read low 0.971
